# Assay outcomes deposited in PubChem by Broad Institute.
# An excerpt weighted towards active compounds, which were near 6.8% of everything screened.
# C diff growth: C. difficile growth inhibitors, primary screen, HTS; AID 1259249, 2017; Clostridium difficile clinical isolate growth, OD600, 24 h; hits give low values; growth activity, negative = inhibition, % at 16 µg/mL (by protocol); 0.25% of 86,000 active;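 active = mean growth activity at or below -80% and every replicate also at or below -80%; inconclusive = mean at or below -80% but some replicate above -80%; inactive = mean growth activity above -80%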;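 also: 0% = DMSO wells and -100% = levofloxacin 16 µg/mL wells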
# T cruzi growth-1: T. cruzi intracellular proliferation inhibitors, primary screen, cell-based, beta-gal Tulahuen parasites, NIH3T3 host, luminescence | 5.9% of 77,000 active | T. cruzi beta-gal in NIH3T3, GalScreen luminescence, 90 h | inhibition, % at 8.34 µM;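 active = mean inhibition above about 93%, with at least 55% of replicates each passing it, limit read from the data, passing the limit was not always enough; inconclusive = only one of those two conditions holds; inactive = neither condition holds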
# Pf Dd2 growth: P. falciparum Dd2 growth inhibitors, primary screen, SYBR Green fluorescence, single dose replicates. 72 h; hits give low values. activity change, % at 10 µM. 2.3% of 94,000 active. AID 1159554, 2015; in the data active = activity change below about -80%; inconclusive = no clear call, values can overlap the other calls
# T cruzi growth-2: T. cruzi intracellular proliferation inhibitors, confirmation, cell-based, NIH3T3 host, beta-gal parasite, luminescence, cherry-pick. shares compounds with T cruzi growth-1. T. cruzi beta-gal in NIH3T3, GalScreen luminescence, 90 h. inhibition, % at 8.35 µM. 72% of 5,600 active. AID 651739, 2012;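 active = mean replicate inhibition above about 95% and at least 55% of replicates individually reaching it, limit read from the data; inconclusive = only one of the two criteria is met; inactive = neither criterion is met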
# T cruzi growth-3: inhibitors of intracellular T. cruzi replication, confirmation, NIH3T3 host cells, beta-gal parasites, cherry-pick, set 2; inhibition, % at 2.09 µM; shares compounds with T cruzi growth-1; AID 651740, 2012; T. cruzi beta-gal in NIH3T3, GalScreen luminescence, 90 h; 21% of 5,600 active;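 active = mean inhibition above about 95%, with at least 55% of replicates also reaching it, limit read from the data; inconclusive = meets just one of the two conditions; inactive = meets neither condition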;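 also: plate controls were neutral control median for no effect and positive control median for full effect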
# 3T3 cytotox: cytotoxicity in mouse NIH/3T3 fibroblasts, confirmation, cytotoxicity control for T. cruzi proliferation inhibitor project, cell-based, cherry-pick, single point. shares compounds with T cruzi growth-1. NIH/3T3 viability, CellTiter-Glo ATP luminescence, 90 h. 14% of 5,600 active. cytotoxicity (signal decrease), % at 8.35 µM;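 active = mean signal decrease across replicates above about 35% based on untreated-well scatter, with enough replicates individually passing, limit read from the data; inconclusive = no rule stated though some were filed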;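 also: 0% = median of neutral control wells and 100% = median of positive control wells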
# NIH3T3 tox 2: NIH/3T3 fibroblast cytotoxicity, confirmation, cytotoxicity control, cell-based, cherry-pick, single point, set 2. shares compounds with T cruzi growth-1. NIH/3T3 viability, CellTiter-Glo ATP luminescence, 90 h. inhibition, % at 24.9 µM. 56% of 5,600 active. AID 651744, 2012;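 active = mean loss of cell viability signal at or above a set limit, and enough replicates individually reaching it; inconclusive = meets only the mean limit or only the replicate share; inactive = meets neither condition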;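 also: 0% = median of neutral control wells and 100% = median of positive control wells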
# * hit, by the source's call; ? = inconclusive; nt = no result given.
SMILES,C diff growth,T cruzi growth-1,Pf Dd2 growth,T cruzi growth-2,T cruzi growth-3,3T3 cytotox,NIH3T3 tox 2
C[C@@H]1CN([C@@H](C)CO)C(=O)c2cc(N(C)C)ccc2O[C@@H]1CN(C)Cc1ccc(Cl)c(Cl)c1,12,75,-13,nt,nt,nt,nt
Cc1cccc(-c2ccc([C@@H]3[C@@H](CO)N4CCCCN(S(=O)(=O)c5cn(C)cn5)C[C@H]34)cc2)c1,-8,102*,8,11,-16,9,9
O=C(NCC[C@@H]1CC[C@@H](NC(=O)C2CCOCC2)[C@@H](CO)O1)Nc1ccc(Cl)cc1,1,-31,5,nt,nt,nt,nt
C[C@H](CO)N1C[C@H](C)[C@@H](CN(C)Cc2ccc(C(=O)Nc3ccccc3N)cc2)Oc2c(NS(=O)(=O)c3ccc(F)cc3)cccc2C1=O,4,nt,-44,nt,nt,nt,nt
C[C@H](CO)N1C[C@H](C)[C@H](CN(C)Cc2ccccc2)Oc2ncc(C#Cc3ccccc3)cc2C1=O,17,89,-42,nt,nt,nt,nt
C[C@H](CO)N1C[C@H](C)[C@@H](CN(C)S(=O)(=O)c2ccc(F)cc2)Oc2cc(-c3cccc(F)c3)ccc2S1(=O)=O,10,118*,-71,97*,104*,39*,42*
CCS(=O)(=O)N1[C@H](C#N)[C@@H](c2ccc(C#CC(C)C)cc2)[C@@H]1CO,0,55,-5,nt,nt,nt,nt
O=C(c1cccc(F)c1)N1CC(=O)N2[C@H](CO)[C@@H](c3ccc(-c4ccccc4F)cc3)[C@@H]2C1,-9,nt,-33,nt,nt,nt,nt
CNC[C@@H]1Oc2cc(C#CC3(O)CCCC3)ccc2S(=O)(=O)N([C@@H](C)CO)C[C@@H]1C,-1,16,-34,nt,nt,nt,nt
CC(=O)N(C)C[C@H]1Oc2ncc(C#Cc3ccc(F)cc3)cc2C(=O)N([C@@H](C)CO)C[C@@H]1C,nt,nt,55,nt,nt,nt,nt
CCCC(=O)N1CC2(CN(C(=O)C3CCC3)C2)c2c(n(C)c3cc(OC)ccc23)[C@H]1CO,1,nt,3,nt,nt,nt,nt
COCC#Cc1ccc([C@H]2[C@@H](CO)N3CCCCN(S(=O)(=O)c4cccc(OC)c4)C[C@H]23)cc1,17,92,-63,nt,nt,nt,nt
COc1cccc(-c2ccc([C@H]3[C@H](CO)N4CCCCN(Cc5cncnc5)C[C@@H]34)cc2)c1,-9,89,15,nt,nt,nt,nt
CN(C)CC(=O)N1[C@H](C#N)[C@@H](c2ccc(C#CC3CC3)cc2)[C@H]1CO,7,16,23,nt,nt,nt,nt
C[C@@H]1CN([C@H](C)CO)C(=O)CCCn2cc(nn2)CO[C@@H]1CN(C)S(=O)(=O)c1ccc2ccccc2c1,nt,34,5,nt,nt,nt,nt
COc1ccccc1S(=O)(=O)N(C)C[C@H]1Oc2cc(C#CCC3CCCC3)ccc2S(=O)(=O)N([C@@H](C)CO)C[C@@H]1C,2,nt,-55,nt,nt,nt,nt
CC(C)CC#Cc1cnc2c(c1)C(=O)N([C@@H](C)CO)C[C@@H](C)[C@H](CN(C)S(=O)(=O)c1ccccc1)O2,-10,78,-22,nt,nt,nt,nt
CC(C)CC#Cc1ccc2c(c1)O[C@H](CN(C)C(=O)Cc1ccccc1)[C@H](C)CN([C@H](C)CO)S2(=O)=O,22,125*,-46,94,74,-13,106*
C[C@H]1CN([C@@H](C)CO)C(=O)c2cccc(NC(=O)Nc3ccc4c(c3)OCO4)c2O[C@H]1CN(C)Cc1ccc(C(=O)Nc2ccccc2N)cc1,nt,110,-78,nt,nt,nt,nt
O=S(=O)(c1ccccc1)N1CCCCN2[C@H](CO)[C@H](c3ccc(-c4ccccc4)cc3)[C@@H]2C1,26,104*,16,100*,84,-5,49*
C[C@@H]1CCCCO[C@H](CN(C)Cc2ccc(Cl)c(Cl)c2)[C@@H](C)CN([C@@H](C)CO)C(=O)c2cc(N(C)C)ccc2O1,nt,106*,-79,100*,106*,15,106*
C[C@@H]1CN([C@H](C)CO)C(=O)c2cc(C#CCc3ccccc3)cnc2O[C@@H]1CN(C)C(=O)C1CCOCC1,1,nt,4,nt,nt,nt,nt
CO[C@H]1CN(C)C(=O)c2cc(NC(=O)c3ccc(-c4ccccc4)cc3)ccc2OC[C@@H](C)NC[C@H]1C,nt,nt,-78,nt,nt,nt,nt
C[C@H](CO)N1C[C@H](C)[C@@H](CN(C)Cc2ccncc2)Oc2c(NC(=O)CCCCCC(=O)Nc3ccccc3N)cccc2C1=O,nt,46,-29,nt,nt,nt,nt
Cc1ccc(S(=O)(=O)Nc2ccc3c(c2)C(=O)N([C@H](C)CO)C[C@@H](C)[C@H](CN(C)C(=O)NC(C)C)OCCCC[C@@H](C)O3)cc1,-21,21,-44,nt,nt,nt,nt
SMILES,C diff growth,T cruzi growth-1,Pf Dd2 growth,T cruzi growth-2,T cruzi growth-3,3T3 cytotox,NIH3T3 tox 2
COc1ccc(C#Cc2ccc3c(c2)O[C@H](CN(C)C(=O)NC2CCCCC2)[C@H](C)CN([C@@H](C)CO)S3(=O)=O)cc1,-3,?,-6,102*,86,-36,-30
C[C@@H]1CCCCO[C@@H](CN(C)C(=O)Nc2ccc(C(F)(F)F)cc2)[C@@H](C)CN([C@H](C)CO)C(=O)c2cc(NC(=O)NC3CCCCC3)ccc2O1,-3,nt,-64,nt,nt,nt,nt
CN(C)CC(=O)N1[C@@H](C#N)[C@H](c2ccc(C#CC3CCCC3)cc2)[C@@H]1CO,-1,31,-14,nt,nt,nt,nt
Cc1ccc(S(=O)(=O)N(C)C[C@@H]2OCCCC[C@@H](C)Oc3ccc(NC(=O)Nc4ccc5c(c4)OCO5)cc3C(=O)N([C@H](C)CO)C[C@H]2C)cc1,nt,nt,-73,nt,nt,nt,nt
C[C@@H]1CCCCO[C@@H](CN(C)Cc2ccc(C(F)(F)F)cc2)[C@@H](C)CN([C@@H](C)CO)C(=O)c2cc(NS(=O)(=O)c3ccc(Cl)cc3)ccc2O1,27,97*,-33,87,113*,28,102*
COCC(=O)Nc1ccc2c(c1)OC[C@@H](C)N(C(=O)CC1CC1)C[C@@H](C)[C@H](OC)CN(C)C2=O,-2,-10,4,nt,nt,nt,nt
CN(C)C(=O)c1ccc(-c2ccc3c(c2)[C@H]2[C@H](CCN2C(=O)C2CC2)[C@H](CO)N3C)cc1,-8,18,-4,nt,nt,nt,nt
C[C@@H]1CN([C@H](C)CO)C(=O)c2cc(NC(=O)Nc3ccc(F)cc3)ccc2O[C@@H]1CN(C)Cc1ccc(-c2ccccc2)cc1,69,?,7,95*,89,111*,106*
CCC(=O)N(C)C[C@H]1Oc2cc(C#CCN(C)C)ccc2S(=O)(=O)N([C@H](C)CO)C[C@@H]1C,1,102*,7,97*,91,-11,-1
COc1ccc2c3c([nH]c2c1)[C@H](CO)N(C(=O)Nc1ccc(F)cc1)CC31CN(Cc2ccccc2OC)C1,nt,nt,-54,nt,nt,nt,nt
C[C@H](CO)N1C[C@H](C)[C@H](CN(C)Cc2ccccc2)Oc2c(NC(=O)c3nc4ccccc4s3)cccc2C1=O,2,99*,-25,103*,47,-4,?
